Bioassay records deposited in PubChem BioAssay by The Scripps Research Institute Molecular Screening Center.
Hits are enriched below; roughly 1.9% of the tested compounds scored in any of these assays.
GSTO1 counter: inhibitors of recombinant GSTO1, primary screen, counter-screen for RBBP9 inhibitor project, biochemical, fluorescence polarization; Glutathione S-transferase omega-1 (Homo sapiens), P78417; 300,000 tested, 1.1% active; inhibition, % at 5.96 µM; AID 1974, 2009; activity-based probe fluorescence polarization;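 active = inhibition above the campaign mean inhibition plus 3 SD, cut at about 35% in these data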;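 note: 0% = GSTO1-1 with DMSO and 100% = wells lacking GSTO1-1 enzyme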
Target sequence (P78417 whole entry, looked up): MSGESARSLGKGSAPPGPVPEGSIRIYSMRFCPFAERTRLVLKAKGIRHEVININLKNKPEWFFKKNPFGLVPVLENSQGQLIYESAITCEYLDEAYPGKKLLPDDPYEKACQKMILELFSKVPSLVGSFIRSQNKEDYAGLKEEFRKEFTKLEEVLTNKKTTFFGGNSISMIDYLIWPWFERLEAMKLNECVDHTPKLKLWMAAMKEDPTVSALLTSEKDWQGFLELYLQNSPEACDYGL
Fam108B inh: mouse Fam108B serine hydrolase inhibitors, primary screen, counter-screen for RBBP9 inhibitor project, biochemical, fluorescence polarization; recombinant Fam108B, FP-Rh probe fluorescence polarization; inhibition, % at 9.51 µM; 300,000 tested, 0.33% active;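 active = inhibition above the screen mean inhibition plus 3 SD, computed separately per campaign, cut at about 18% in these data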;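 note: inhibitors lower polarization as less probe binds the enzyme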
LYPLA1 inh: LYPLA1 inhibitors, primary screen, counter-screen for PME1 inhibitor project, biochemical, fluorescence polarization, FP-Rh probe ABPP; inhibition, % at 5.9 µM; 320,000 tested, 0.16% active; recombinant LYPLA1; AID 2174, 2009; Acyl-protein thioesterase 1 (Homo sapiens), O75608;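 active = inhibition above the mean of all tested compounds plus 3 SD, set per campaign, cut at about 14% in these data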;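 note: inhibitors block serine hydrolase probe labeling of LYPLA1 so polarization falls; 0% = enzyme with DMSO and 100% = wells lacking LYPLA1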
PREPL inh: PREPL enzyme inhibitors, primary screen, biochemical, fluorescence polarization; Prolyl endopeptidase-like (Homo sapiens), Q4J6C6; recombinant PREPL, fluorescence polarization activity-based probe; inhibition, % at 5.96 µM; 320,000 tested, 0.68% active; AID 2751, 2010; in the data active = inhibition above about 43%;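 note: 0% = enzyme with DMSO and 100% = wells lacking enzyme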
LYPLA2 inh: LYPLA2 inhibitors, primary screen, counter-screen for PME1 inhibitor project, biochemical, fluorescence polarization, FP-Rh probe ABPP | recombinant LYPLA2 | inhibition, % at 5.9 µM | 320,000 tested, 0.38% active;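 active = inhibition above the screen-wide mean plus 3 SD, limit set per campaign, cut at about 26% in these data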;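 note: 0% = LYPLA2 with DMSO and 100% = wells lacking LYPLA2 enzyme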
Target sequence (O95372 whole entry, looked up): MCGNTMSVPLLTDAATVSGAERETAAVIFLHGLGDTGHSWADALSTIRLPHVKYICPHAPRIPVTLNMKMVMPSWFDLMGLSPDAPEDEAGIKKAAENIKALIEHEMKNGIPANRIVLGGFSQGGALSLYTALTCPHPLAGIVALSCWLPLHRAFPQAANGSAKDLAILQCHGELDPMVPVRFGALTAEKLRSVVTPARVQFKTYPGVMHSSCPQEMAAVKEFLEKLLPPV
PME-1 inh: PME-1 inhibitors via competitive probe labeling, primary screen, biochemical, fluorescence polarization, FP-Rh probe, HTS | recombinant PME-1 | 320,000 tested, 0.53% active | Protein phosphatase methylesterase 1 (Homo sapiens), Q9Y570 | inhibition, % at 5.9 µM;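 active = inhibition above the campaign mean of all compounds plus 3 SD, cut at about 26% in these data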;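 note: competitive labeling of PME-1 active site by serine hydrolase directed probe; 0% = PME-1 with DMSO and 100% = wells lacking PME-1 enzyme; inhibitors block probe labeling so polarization falls and inhibition rises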
Active calls of the source: *.

Screening CCCCNC(=O)Nc1ccc(C2SCCS2)cc1 returned GSTO1 counter 2.7, Fam108B inh 5.2, LYPLA1 inh -2.2, PREPL inh 6.7, LYPLA2 inh 0.6 and PME-1 inh -4.8.
Clc1cccc(C2Nc3cccc4cccc(c34)N2)c1Cl was read as GSTO1 counter 14.3, Fam108B inh 9.3, LYPLA1 inh -0.6, PREPL inh 19.4, LYPLA2 inh -0.5 and PME-1 inh -4.7.
Screening O=C(O)c1cc(N/N=C/C(Cl)=C/c2ccccc2)ccc1Cl returned GSTO1 counter 40.1*, Fam108B inh 5.5, LYPLA1 inh 5.7, PREPL inh 14.4, LYPLA2 inh 5.4 and PME-1 inh 11.2.
Cc1ccc(-c2nc3sc(C#N)c(N)n3c(=O)c2C#N)cc1 was read as GSTO1 counter 36.2*, Fam108B inh -10.1, LYPLA1 inh -5.1, PREPL inh 17.5, LYPLA2 inh -4.5 and PME-1 inh -7.6.
Screening CC(NC(=O)c1cc(-c2ccccn2)nc2ccc(Cl)cc12)C1CCCO1 (stereo not given) returned GSTO1 counter -0.1, Fam108B inh 3.9, LYPLA1 inh -1.2, PREPL inh 2.2, LYPLA2 inh 5.9 and PME-1 inh 3.2.
`O=C(/C=C/c1cc[n+](CC(=O)c2ccc3cccc4c3c2CC4)cc1)c1ccc2cccc3c2c1CC3` gave GSTO1 counter 24.9, Fam108B inh 7.2, LYPLA1 inh 77.7*, PREPL inh -33.0, LYPLA2 inh 83.3* and PME-1 inh -1.0.
Screening COC(CN(C(=O)CCl)C(C(=O)NC1CCCCC1)c1ccccc1C)OC (stereo not given) returned GSTO1 counter 79.6*, Fam108B inh 1.0, LYPLA1 inh 3.0, PREPL inh -2.4, LYPLA2 inh -1.1 and PME-1 inh -2.0.
`Cc1cc(C)cc(N=Cc2ccc([N+](=O)[O-])s2)c1` gave GSTO1 counter 35.6*, Fam108B inh 6.7, LYPLA1 inh -1.1, PREPL inh -8.9, LYPLA2 inh 2.9 and PME-1 inh 3.3.
Screening Cn1cnnc1SCC(=O)Nc1cc(S(=O)(=O)N2CCCCC2)ccc1Cl returned GSTO1 counter 2.1, Fam108B inh 0.4, LYPLA1 inh 1.9, PREPL inh 11.1, LYPLA2 inh 2.5 and PME-1 inh 5.6.
`COc1ccc2cc1Oc1ccc(cc1)C[C@H]1c3c(cc4c(c3Oc3cc5c(cc3OC)CCN(C)[C@@H]5C2)OCO4)CCN1C` gave GSTO1 counter 6.5, Fam108B inh 1.0, LYPLA1 inh -1.2, PREPL inh -23.1, LYPLA2 inh 2.3 and PME-1 inh -4.5.
For CC(=O)c1ccc(Nc2ccc([N+](=O)[O-])c3nonc23)cc1 the results were GSTO1 counter 14.6, Fam108B inh -0.9, LYPLA1 inh -2.8, PREPL inh 13.2, LYPLA2 inh -2.4 and PME-1 inh -0.3.
COc1cccc(CC(=O)OC(C)C(=O)Nc2ncc(Cl)cc2Cl)c1 (stereo not given) was read as GSTO1 counter 6.0, Fam108B inh 6.6, LYPLA1 inh -0.3, PREPL inh 15.9, LYPLA2 inh -2.7 and PME-1 inh 2.8.
For O=C(CSc1ccsc1[N+](=O)[O-])N1CCN(c2ccc(Cl)cc2)CC1 the results were GSTO1 counter 7.8, Fam108B inh 0.9, LYPLA1 inh -1.4, PREPL inh 43.6*, LYPLA2 inh 4.8 and PME-1 inh -4.8.
`NS(=O)(=O)c1ccc(Nc2ccc([N+](=O)[O-])c3nonc23)cc1` gave GSTO1 counter 36.7*, Fam108B inh 3.5, LYPLA1 inh -0.2, PREPL inh 9.0, LYPLA2 inh 2.8 and PME-1 inh -7.7.
Screening CCc1csc(CNC(=O)C2CCC(=O)N(Cc3cccc(F)c3)C2)n1 (stereo not given) returned GSTO1 counter 2.1, Fam108B inh -3.1, LYPLA1 inh 1.0, PREPL inh -0.6, LYPLA2 inh 3.4 and PME-1 inh 0.9.
Screening N=c1n(Cc2ccccc2)c2ccccc2n1CC(O)c1ccccc1 (stereo not given) returned GSTO1 counter 7.5, Fam108B inh 1.7, LYPLA1 inh -2.5, PREPL inh 43.4*, LYPLA2 inh -0.5 and PME-1 inh 0.5.
For COC(=O)c1ccc(N2NC(=O)/C(=C/c3cc(OC)c(O)c(OC)c3)C2=O)cc1 the results were GSTO1 counter 36.6*, Fam108B inh 0.9, LYPLA1 inh 0.1, PREPL inh 9.7, LYPLA2 inh -19.6 and PME-1 inh -5.9.
Screening COc1ccc(-c2cc3nc4ccccc4n3c(N)c2C#N)cc1 returned GSTO1 counter 38.5*, Fam108B inh 7.3, LYPLA1 inh -1.3, PREPL inh 24.5, LYPLA2 inh 2.9 and PME-1 inh -6.7.
Screening CC(C)(C)OC(=O)N1CCCC(C(=O)Nc2cccc(C(=O)N3CCCC3)c2)C1 (stereo not given) returned PREPL inh 4.6.
For CCn1cc(C(=O)NCCCN2CCC(C)CC2)c(=O)c2cc(S(=O)(=O)N(C)C3CCCCC3)ccc21 the results were GSTO1 counter 0.3, Fam108B inh -3.3, LYPLA1 inh 5.1, PREPL inh 19.2, LYPLA2 inh 2.0 and PME-1 inh 38.0*.
CCn1cc(CCC(=O)O)c(C)n1 was read as GSTO1 counter 9.7, Fam108B inh 0.3, LYPLA1 inh 2.5, PREPL inh -0.6, LYPLA2 inh -1.6 and PME-1 inh 2.0.
Cc1nnc(N/N=C\c2ccc(-c3ccccc3[N+](=O)[O-])o2)n1N was read as GSTO1 counter 36.2*, Fam108B inh 3.4, LYPLA1 inh 4.5, PREPL inh 7.2, LYPLA2 inh 6.1 and PME-1 inh 12.4.
COc1ccccc1N(Cc1ccccc1)S(=O)(=O)c1cccc(C(=O)NCC2CCCO2)c1 (stereo not given) was read as LYPLA1 inh -2.3, PREPL inh 4.6, LYPLA2 inh -0.2 and PME-1 inh 1.1.
For O=C(NNc1c2ccccc2nc2ccccc12)c1cccc(O)c1 the results were GSTO1 counter -0.2, Fam108B inh 6.0, LYPLA1 inh -1.9, PREPL inh 30.9, LYPLA2 inh -3.8 and PME-1 inh 39.9*.
O=C(CNC(=O)c1ccc(Br)cc1)N=Nc1c(O)[nH]c2ccc([N+](=O)[O-])cc12 was read as GSTO1 counter 19.4, Fam108B inh 0.2, LYPLA1 inh 0.8, PREPL inh 15.0, LYPLA2 inh 15.1 and PME-1 inh 10.1.
`CCn1cc(C(=O)NCCCN2CC(C)CC(C)C2)c(=O)c2cc(S(=O)(=O)N(C)C3CCCCC3)ccc21` (stereo not given) gave GSTO1 counter 1.0, Fam108B inh -9.5, LYPLA1 inh -4.5, PREPL inh 32.9, LYPLA2 inh 1.1 and PME-1 inh 33.3*.
COc1ccccc1/C(C)=N/Oc1cc(N)cc([N+](=O)[O-])c1 was read as LYPLA1 inh -4.0, PREPL inh 13.6, LYPLA2 inh 3.7 and PME-1 inh 5.4.
